Values joined by “and” are separate entries in the source; they are usually repeats but may differ in a detail not shown here. Identical values can stand only once. Inconclusive results are not listed. Active and inactive are the calls of the source. Unless noted, calls come from the whole dose curve; as a rule, active = well fitted curve in the direction sought with a large enough effect; inconclusive = small, poorly fitted or top-dose-only effect, or another doubt; inactive = no such curve, though single readings can be large; an effect the other way counts as inactive or inconclusive.
How the values were obtained:
[1] = test system: WaGa; assay: qHTS assay to identify novel small-molecules to repurpose for Merkel cell carcinoma treatment (AID 1296009); details: MCC and control cell lines, CellTiter-Glo viability, 72 h; series mostly up to 46 µM; note: nearly all actives have a fitted effect of over 60% in size; note: potency is the fitted concentration of half-maximal effect
Method in brief: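 Luminescence from CellTiter-Glo, read 10 min after addition at room temperature, reported viability following a 72 hr, 37 degree celsius treatment with NPC or MIPE compounds in titration; values normalized to plate controls.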

[2] = test system: CAOV3; assay: Primary qHTS to identify gynecologic anti-cancer compounds using libraries of approved drugs and bioactive compounds (AID 1345084); details: Gynecologic cancer cell panel viability, ATPlite luminescence, 48 h; series mostly up to 57.5 µM; note: nearly all actives have a fitted effect of over 55% in size; note: potency is the fitted concentration of half-maximal effect
Method in brief: (§1)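 Five-concentration response, 48 h; readout is ATP-driven luciferase luminescence.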

[3] = test system: HeLa; assay: as above; details: Gynecologic cancer cell panel viability, ATPlite luminescence, 48 h; series mostly up to 57.5 µM
Method in brief: as §1

[4] = test system: JEG-3; assay: as above; details: Gynecologic cancer cell panel viability, ATPlite luminescence, 48 h; series mostly up to 57.5 µM
Method in brief: as §1

[5] = test system: Tov-21-G; assay: as above; details: Gynecologic cancer cell panel viability, ATPlite luminescence, 48 h; series mostly up to 57.5 µM
Method in brief: as §1

[6] = test system: Tov112D; assay: as above; details: Gynecologic cancer cell panel viability, ATPlite luminescence, 48 h; series mostly up to 57.5 µM
Method in brief: as §1

[7] = test system: C33A; assay: as above; details: Gynecologic cancer cell panel viability, ATPlite luminescence, 48 h; series mostly up to 57.5 µM
Method in brief: as §1

[8] = test system: Es-2; assay: as above; details: Gynecologic cancer cell panel viability, ATPlite luminescence, 48 h; series mostly up to 57.5 µM
Method in brief: as §1

[9] = test system: PA-1; assay: as above; details: Gynecologic cancer cell panel viability, ATPlite luminescence, 48 h; series mostly up to 57.5 µM
Method in brief: as §1

[10] = qHTS assay to identify inhibitors of the type 1 interferon - major histocompatibility complex class I in skeletal muscle: Counter screen cell viability and HiBit confirmation (AID 1347412); details: iHSKM muscle cells + IFN-b, HiBiT or CellTiter-Glo, 24 h; for activity change, negative = inhibition: at 45.9 µM (top of the series); note: potency is the fitted concentration of half-maximal effect; for activity change, negative = inhibition: % is set by controls: 0 for no effect and ±100 for the full control effect; for all read-outs here: nearly all actives have a fitted effect of over 60% in size
Method in brief: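 CRISPR HLA-B*08:01-HiBit immortalized human myoblasts (C25cl48) stimulated with 4 ng/ml IFN-beta and compounds (12-point 1:3, top 46 uM final) for 24 h at 37 C. Duplicate plates read by HiBit lytic luminescence or CellTiter Glo ATP.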

[11] = test system: OV90; assay: Primary qHTS to identify gynecologic anti-cancer compounds using libraries of approved drugs and bioactive compounds (AID 1345084); details: Gynecologic cancer cell panel viability, ATPlite luminescence, 48 h; series mostly up to 57.5 µM; note: nearly all actives have a fitted effect of over 55% in size; note: potency is the fitted concentration of half-maximal effect
Method in brief: as §1

[12] = test system: CASKI; assay: as above; details: Gynecologic cancer cell panel viability, ATPlite luminescence, 48 h; series mostly up to 57.5 µM
Method in brief: as §1

[13] = test system: Hek293T; assay: as above; details: Gynecologic cancer cell panel viability, ATPlite luminescence, 48 h, control line for the selectivity index; series mostly up to 57.5 µM
Method in brief: as §1

[14] = test system: SKOV3; assay: as above; details: Gynecologic cancer cell panel viability, ATPlite luminescence, 48 h; series mostly up to 57.5 µM
Method in brief: as §1

[15] = Drug repurposing screens with cells derived from glioblastoma tumor samples (AID 1345199); details: GBM patient neurospheres viability, ATP luminescence, 48 h; note: nearly all actives have a fitted effect of over 40% in size; note: potency is the fitted concentration of half-maximal effect; for activity, negative = cell killing: % is set by controls: 0 for no effect and ±100 for the full control effect
Method in brief: (§2)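 Primary testing used CD133+ neurospheres from four GBM patients, seven concentrations, 48 h exposure and ATP-based viability; confirmation added three slower-growing patient lines.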

[16] = target: Nuclear receptor subfamily 1 group I member 2 (Rattus norvegicus) (UniProt Q9R1A7); assay: qHTS assay for small molecule activators of the rat pregnane X receptor (rPXR) signaling pathway (AID 651751; call rule not given here; note: 0% is about no effect); details: rPXR reporter cells, luciferase (One-Glo), 24 h
Nuclear receptor subfamily 1 group I member 2 (Rattus norvegicus), sequence (Q9R1A7 whole entry, looked up): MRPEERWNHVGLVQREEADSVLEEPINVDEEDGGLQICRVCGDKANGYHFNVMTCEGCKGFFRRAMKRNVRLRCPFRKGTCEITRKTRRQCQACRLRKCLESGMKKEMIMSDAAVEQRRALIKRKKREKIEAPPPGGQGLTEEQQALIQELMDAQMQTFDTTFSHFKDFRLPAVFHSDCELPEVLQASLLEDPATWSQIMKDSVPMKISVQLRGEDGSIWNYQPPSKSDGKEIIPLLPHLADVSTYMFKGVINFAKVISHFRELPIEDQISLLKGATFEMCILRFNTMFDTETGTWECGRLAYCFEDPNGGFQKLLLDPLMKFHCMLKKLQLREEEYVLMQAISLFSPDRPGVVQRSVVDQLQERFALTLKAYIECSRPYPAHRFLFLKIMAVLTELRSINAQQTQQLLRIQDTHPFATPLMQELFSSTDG

[17] = qHTS assay for small molecule activators of the human pregnane X receptor (PXR) signaling pathway (AID 720659; call rule not given here; note: 0% is about no effect)
[18] = test system: astro; assay: Drug repurposing screens with cells derived from glioblastoma tumor samples (AID 1345199); details: viability, ATP luminescence, 48 h; series mostly up to 45.9 µM; note: nearly all actives have a fitted effect of over 40% in size; note: potency is the fitted concentration of half-maximal effect; for activity, negative = cell killing: % is set by controls: 0 for no effect and ±100 for the full control effect
Method in brief: as §2

[19] = at 45.9 µM (top of the series), tumour line B
[20] = at 45.9 µM (top of the series), tumour line D
[21] = at 46 µM (top of the series), tumour line A
[22] = at 46.1 µM (top of the series), tumour line C

O=C(Nc1cccc(Br)c1)c1cccc(S(=O)(=O)N2CCCCCC2)c1
inactive: Potency [1] | Potency [2] | Potency [3] | Potency [4] | Potency [5] | Potency [6]

CC(C)(C)Cn1c(N)nc2ccc(-c3[nH]c(C(C)(C)C)nc3-c3ccc(F)cc3)nc21
inactive: Potency [7] | Potency [8] | Potency [3] | Potency [4] | Potency [9] | Potency [5] | Potency [6]

c1ccc2c(-c3cnn4cc(-c5ccc(N6CCNCC6)cc5)cnc34)ccnc2c1
active: Potency ([10]; HiBiT) 7.87 µM

COc1cc(N2CCC(N3CCN(C)CC3)CC2)ccc1Nc1ncnc(Nc2ccccc2S(=O)(=O)C(C)C)n1
active: Potency [3] 10 µM | Potency [11] 8.91 µM | Potency [9] 7.94 µM | Potency [5] 12.6 µM
inactive: Potency [1] | Potency [4]

CC(=O)Oc1cc2c(s1)CCN(C(C(=O)C1CC1)c1ccccc1F)C2 (stereo not drawn)
inactive: Potency [7] | Potency [2] | Potency [12] | Potency [8] | Potency [3] | Potency [13] | Potency [4] | Potency [11] | Potency [9] | Potency [14] | Potency [5] | Potency [6] | activity, negative = cell killing [15, 19] 4.77% | activity, negative = cell killing [15, 20] -7.3% | activity, negative = cell killing [15, 21] -27.4%
active: Potency [1] 10.5 µM

NC(=O)c1ccc2nc(-c3ccc(Oc4ccc(Cl)cc4)cc3)[nH]c2c1
active: Potency [9] 15.8 µM
inactive: Potency [12] | Potency [13] | Potency [4] | Potency [6]

CN(C[C@@H]1COCCO1)S(=O)(=O)Nc1ccc2ccc3ncc(-c4cnn(C)c4)cc3c(=O)c2c1
inactive: Potency [1] | Potency [12] | Potency [8] | Potency [13] | Potency [4] | Potency [11]
active: Potency [3] 12.6 µM | Potency [5] 20 µM

O=C(O)c1cc(O)c2c(c1)C(=O)c1cccc(O)c1C2=O
inactive: Potency [1] | max response [16] -2.8% | outcome [17]

N#C[C@H]1C[C@H]2C[C@@H]2N1C(=O)[C@@H](N)C12CC3CC(CC(O)(C3)C1)C2
inactive: activity, negative = cell killing [15, 19] -2.78% | activity, negative = cell killing [15, 20] -16.4% | activity, negative = cell killing [15, 21] -21.1% | activity, negative = cell killing [15, 22] 4.9%

Clc1ccc(Cn2c(CN3CCCC3)nc3ccccc32)cc1
inactive: Potency [1] | Potency [7] | Potency [2] | Potency [12] | Potency [8] | Potency [3] | Potency [13] | Potency [4] | Potency [11] | Potency [9] | Potency [14] | Potency [5] | Potency [6] | activity, negative = cell killing ([15]; at 20 µM (top of the series), tumour line C) -7.94% | activity, negative = cell killing ([15]; at 21.2 µM (top of the series), tumour line B) -28.4%
active: Potency ([15]; tumour line A) 2.51 µM

COc1ccc(C2Sc3ccccc3N(CCN(C)C)C(=O)C2OC(C)=O)cc1 (stereo not drawn)
inactive: Potency [7] | Potency [12] | Potency [8] | Potency [3] | Potency [13] | Potency [4] | Potency [11] | Potency [9] | Potency [5] | Potency [6]

O=c1c(-c2ccc(O)cc2)coc2cc(O)ccc12
inactive: max response [16] 6.21% and 11.9%

Cc1nc(N)sc1-c1ccnc(Nc2ccc(N3CCOCC3)cc2)n1
active: Potency [8] 10 µM | Potency [3] 2.51 µM | Potency [11] 15.8 µM | Potency [9] 8.91 µM | Potency [14] 8.91 µM | Potency [5] 14.1 µM | Potency [6] 12.6 µM | Potency ([10]; HiBiT) 5.57 µM

COc1ccc2c(Oc3ccc(NC(=O)c4c(C)n(CC(C)(C)O)n(-c5ccccc5)c4=O)cc3F)ccnc2c1
inactive: Potency [1] | Potency [7] | Potency [12] | Potency [8] | Potency [3] | Potency [13] | Potency [4] | Potency [11] | Potency [9] | Potency [5] | Potency [6]

NC[C@@H]1O[C@@H](O[C@H]2[C@@H](O)[C@H](O[C@@H]3[C@@H](O)[C@@H](N)C[C@H](N)[C@H]3O[C@H]3O[C@H](CN)[C@@H](O)[C@@H](O)[C@H]3N)O[C@H]2CO)[C@H](N)[C@@H](O)[C@@H]1O
inactive: activity, negative = cell killing [15, 19] 5.16% | activity, negative = cell killing [15, 20] 4.28% | activity, negative = cell killing [15, 21] -29.1% | activity, negative = cell killing [15, 22] 9.32%

Cc1ccc(C(=O)Nc2cccc(C(F)(F)F)c2)cc1Nc1nc(-c2cccnc2)nc2c1cnn2C
inactive: Potency [1] | activity change, negative = inhibition ([10]; HiBiT) -9.48% | activity change, negative = inhibition ([10]; Viability) -7.92%

CC(=O)O[C@]1(C(C)=O)CC[C@H]2[C@@H]3C=C(Cl)C4=CC(=O)[C@@H]5C[C@@H]5[C@]4(C)[C@H]3CC[C@@]21C
inactive: Potency [7] | Potency [12] | Potency [8] | Potency [13] | Potency [4] | Potency [11] | Potency [9] | Potency [14] | Potency [5] | Potency [6] | activity, negative = cell killing [15, 19] -17.9% | activity, negative = cell killing [15, 20] -23% | activity, negative = cell killing [15, 22] 2.8% | Potency [18] | outcome [17]

O=c1cc(-c2ccc(O)cc2)oc2cc(O)cc(O)c12
inactive: max response [16] -6.83% and -1.04%
active: Potency [1] 2.09 µM

O=C(Nc1ccccc1-c1cn2c(CN3CCNCC3)csc2n1)c1cnc2ccccc2n1
inactive: Potency [1] | Potency [7] | Potency [12] | Potency [8] | Potency [3] | Potency [13] | Potency [4] | Potency [11] | Potency [9] | Potency [14] | Potency [5] | Potency [6]
active: Potency ([10]; HiBiT) 11.1 µM | Potency ([10]; Viability) 15.7 µM

COCCOc1nc(-c2ccc(Cl)c(Cl)c2)n(-c2ccc(NC(=O)CCl)cc2)n1
inactive: Potency [3] | Potency [11]
active: Potency [7] 20 µM | Potency [2] 28.2 µM | Potency [8] 11.2 µM | Potency [5] 5.62 µM | Potency ([10]; HiBiT) 3.52 µM | Potency ([10]; Viability) 7.87 µM

CCOc1ccc(Nc2nc(-c3c(C)nc4ccccn34)cs2)cc1
active: Potency [7] 0.355 µM | Potency [8] 0.316 µM | Potency [3] 0.178 µM | Potency [11] 1.41 µM | Potency [5] 0.316 µM | Potency [6] 0.158 µM

CS(=O)(=O)N(Cc1ccco1)CC(O)Cn1c2ccccc2c2ccccc21 (stereo not drawn)
inactive: Potency [1] | Potency [7] | Potency [2] | Potency [12] | Potency [8] | Potency [3] | Potency [13] | Potency [4] | Potency [11] | Potency [9] | Potency [14] | Potency [5] | Potency [6]

CC(C)C(=O)Nc1ncc(-c2cc(C(F)F)nn2-c2c(Cl)cccc2Cl)s1
inactive: Potency [1] | Potency [7] | Potency [2] | Potency [12] | Potency [8] | Potency [13] | Potency [4] | Potency [11] | Potency [14]

NC(=O)c1cccc(-c2cc(Nc3ccc(OC(F)(F)F)cc3)ncn2)c1
inactive: Potency [7] | Potency [2] | Potency [12] | Potency [8] | Potency [3] | Potency [13] | Potency [4] | Potency [11] | Potency [9] | Potency [14] | Potency [5] | Potency [6]

— PubChem BioAssay (NCATS)
